Among the data in PubChem BioAssay are composite z-score and z-score values, retold here.

Test [1] can be described thus: compounds binding Alexa647 anti-His antibody – biochemical, small-molecule microarray, 635 nm fluorescence, artefact control for SMM control protein annotation, primary screen (AID 1128).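 Further: score merges feature fluorescence with signal-to-noise for each printed compound spot.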 Particulars: higher = more signal.
Test [2] deals with Human papillomavirus type 1a E7 protein (residues 1-88). Description: HPV1a E7 small-molecule binders, primary screen, biochemical, small-molecule microarray, residues 1-88, 635 nm (AID 1129). Particulars: small-molecule microarray binding, fluorescence 635 nm; higher = more signal.
Test [3] deals with Focal adhesion kinase 1 (Homo sapiens) (UniProt Q05397). Description: PTK2 protein binding on printed compound slides – biochemical, small-molecule microarray, 635/667 nm fluorescence, BSA, DTT, primary screen (AID 1130).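 Further: composite of spot emission at 667 nm and signal to noise over triplicate slides.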 Particulars: 635 nm fluorescence, higher = more signal.
Sequence of Focal adhesion kinase 1 (Homo sapiens) (Q05397 whole entry, looked up): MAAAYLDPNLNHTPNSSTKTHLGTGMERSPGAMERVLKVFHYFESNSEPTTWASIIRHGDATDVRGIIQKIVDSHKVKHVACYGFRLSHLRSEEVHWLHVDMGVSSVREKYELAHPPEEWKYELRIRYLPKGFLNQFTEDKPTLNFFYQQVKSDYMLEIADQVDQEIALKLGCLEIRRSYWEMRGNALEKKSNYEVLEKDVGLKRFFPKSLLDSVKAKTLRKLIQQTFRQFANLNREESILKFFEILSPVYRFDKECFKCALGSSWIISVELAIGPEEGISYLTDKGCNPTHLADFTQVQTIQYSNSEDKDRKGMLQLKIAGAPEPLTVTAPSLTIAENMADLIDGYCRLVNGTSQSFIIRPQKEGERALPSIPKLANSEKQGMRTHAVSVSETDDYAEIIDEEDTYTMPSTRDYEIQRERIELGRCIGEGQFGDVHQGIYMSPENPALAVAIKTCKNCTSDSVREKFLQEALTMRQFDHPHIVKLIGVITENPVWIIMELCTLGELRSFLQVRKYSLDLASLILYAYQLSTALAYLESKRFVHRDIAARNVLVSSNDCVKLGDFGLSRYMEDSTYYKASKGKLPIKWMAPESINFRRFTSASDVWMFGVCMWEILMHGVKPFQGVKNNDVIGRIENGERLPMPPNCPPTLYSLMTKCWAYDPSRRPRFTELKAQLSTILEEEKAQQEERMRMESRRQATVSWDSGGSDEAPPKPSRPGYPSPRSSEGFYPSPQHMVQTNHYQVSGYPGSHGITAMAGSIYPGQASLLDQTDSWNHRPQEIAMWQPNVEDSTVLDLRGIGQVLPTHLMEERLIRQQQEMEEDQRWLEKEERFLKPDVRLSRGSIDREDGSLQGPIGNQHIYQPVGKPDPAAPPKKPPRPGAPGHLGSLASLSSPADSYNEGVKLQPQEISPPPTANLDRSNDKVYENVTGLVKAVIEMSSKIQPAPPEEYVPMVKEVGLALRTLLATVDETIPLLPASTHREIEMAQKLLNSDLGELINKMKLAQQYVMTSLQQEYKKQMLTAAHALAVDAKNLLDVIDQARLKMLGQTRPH
Test [4] has as its system Fibrinogen (Alexa647-labelled). Description: Alexa647-fibrinogen binding to printed small molecules – biochemical, small-molecule microarray, 635/667 nm fluorescence, artefact control for SMM control-protein annotation, profiling panel (AID 1131).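 Further: z-score merges 667 nm fluorescence with per-spot signal-to-noise over triplicate slides.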 Particulars: fibrinogen-A647 binding fluorescence, higher = more signal.
Test [5] has as its target Follistatin (Homo sapiens) (UniProt P19883). Description: FST protein binding to printed compounds – biochemical, small-molecule microarray, 635/667 nm fluorescence, primary screen (AID 1132). Particulars: 635 nm fluorescence, higher = more signal.
Test [6] has as its target Fibroblast growth factor 2 (Homo sapiens) (UniProt P09038). Description: basic fibroblast growth factor binding to printed compounds – biochemical, small-molecule microarray, 635/667 nm fluorescence, primary screen (AID 1133). Particulars: FGF2, fluorescence 635/667, higher = more signal.
Test [7] can be described thus: JC-1 mitochondrial potential readout, lung cancer cells – cell-based, A549, JC-1 fluorescence, basal, 24 h, 100 nL, profiling panel (AID 1138).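 Further: A549 lung adenocarcinoma cells under basal conditions with no added stimulus; test concentration not given here.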 Particulars: higher = more signal.
Test [8] relates to Lefty1. Description: Lefty1 protein binding to printed compounds – biochemical, small-molecule microarray, 635/667 nm fluorescence, primary screen (AID 1139). Particulars: fluorescence 635/667, higher = more signal.
In test [9] the test system is wheat germ agglutinin (Triticum aestivum), Alexa647-labelled. Description: Alexa647-WGA lectin binding to printed small molecules – biochemical, small-molecule microarray, 635/667 nm fluorescence, artefact control for SMM control-protein annotation, profiling panel (AID 1140).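 Further: score merges 667 nm feature emission with signal to noise over triplicate slides.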 Particulars: WGA-A647 binding, 635 nm fluorescence, higher = more signal.
The target of test [10] is Luciferin 4-monooxygenase (Photinus pyralis) (UniProt P08659). Description: inhibition of purified Photinus pyralis luciferase – biochemical, luminescence, purified enzyme, 2006 set, primary screen (AID 1141).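 Further: cell-free assay with purified firefly luciferase at 100 ng per well in PBS; test concentration not given here.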 Particulars: purified firefly luciferase, SteadyGlo luminescence, 30 min; higher = more signal, called active from +8 up or from −8 down.
Sequence of Luciferin 4-monooxygenase (Photinus pyralis) (P08659 whole entry, looked up): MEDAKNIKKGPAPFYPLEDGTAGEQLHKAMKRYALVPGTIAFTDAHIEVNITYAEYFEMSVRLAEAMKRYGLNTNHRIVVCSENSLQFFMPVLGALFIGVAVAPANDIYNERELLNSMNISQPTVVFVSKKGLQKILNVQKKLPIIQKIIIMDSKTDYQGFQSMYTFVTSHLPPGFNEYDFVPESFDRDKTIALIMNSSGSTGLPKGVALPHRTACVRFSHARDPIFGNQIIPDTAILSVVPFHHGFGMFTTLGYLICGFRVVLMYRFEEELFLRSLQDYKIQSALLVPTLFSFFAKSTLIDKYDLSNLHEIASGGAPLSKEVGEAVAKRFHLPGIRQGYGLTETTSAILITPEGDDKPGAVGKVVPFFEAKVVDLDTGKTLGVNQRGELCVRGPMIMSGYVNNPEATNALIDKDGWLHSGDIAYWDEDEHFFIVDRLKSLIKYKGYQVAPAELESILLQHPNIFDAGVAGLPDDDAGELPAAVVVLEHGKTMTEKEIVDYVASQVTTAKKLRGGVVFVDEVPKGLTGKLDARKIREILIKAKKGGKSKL

Active and inactive are the calls of the source.

Sequence of Follistatin (Homo sapiens) (P19883 whole entry, looked up): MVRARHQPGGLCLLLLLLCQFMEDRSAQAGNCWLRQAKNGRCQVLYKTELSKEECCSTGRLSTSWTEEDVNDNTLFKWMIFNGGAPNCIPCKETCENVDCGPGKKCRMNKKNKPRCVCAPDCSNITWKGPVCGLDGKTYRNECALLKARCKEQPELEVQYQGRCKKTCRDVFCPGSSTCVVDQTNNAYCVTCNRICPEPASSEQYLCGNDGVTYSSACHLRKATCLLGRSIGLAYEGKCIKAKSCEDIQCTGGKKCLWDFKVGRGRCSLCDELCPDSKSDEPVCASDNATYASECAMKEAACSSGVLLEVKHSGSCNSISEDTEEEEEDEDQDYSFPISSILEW
Sequence of Fibroblast growth factor 2 (Homo sapiens) (P09038 whole entry, looked up): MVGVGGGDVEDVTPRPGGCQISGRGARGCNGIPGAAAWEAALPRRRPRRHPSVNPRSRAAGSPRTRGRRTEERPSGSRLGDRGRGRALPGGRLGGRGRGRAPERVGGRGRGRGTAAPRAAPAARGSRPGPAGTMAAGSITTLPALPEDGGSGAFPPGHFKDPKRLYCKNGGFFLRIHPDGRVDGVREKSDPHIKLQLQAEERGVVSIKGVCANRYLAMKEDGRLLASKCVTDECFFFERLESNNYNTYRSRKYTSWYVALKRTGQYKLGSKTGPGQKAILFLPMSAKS

For the compound `C=C(CCCC)C(=O)CC[C@H](OC(=O)c1cccnc1)c1ccc(CO)o1`, the composite z-score in [1] is 3.27; in test [2], 1.2; in test [3] it was -0.188; in test [4], 0.664; in test [5], 1.18; in [6], 1.27. The composite z-score in test [8] is 1.65; in test [9], 0.791. Moreover, the z-score in [7] is -0.555; in [10], -1.33 (inactive).

For the compound `C[C@]1(C(=O)NCC(F)(F)F)c2ccccc2C(=O)N(Cc2ccc(OC(F)(F)F)cc2)[C@H]1c1ccc(CO)cc1`, the composite z-score in test [1] came to 0.781; in [2], 0.269; in test [3] it was 0.273; in test [4] it was 0.0709; in test [5] it was 1.13; in [6] it was 0.358. For the same compound, the results for the composite z-score in [8] and in test [9] were 0.369 and 0.314, respectively. Besides, the z-score in test [7] is -0.274; in test [10], -0.219 (inactive).

Consider `COC(=O)[C@]1(CO)N=C(c2ccc(OCCCO)cc2)O[C@@H]1c1ccccc1CN=[N+]=[N-]`, for which the composite z-score is 0.477 in test [1]; 0.286 in test [2]; 0.1 in test [3]; -0.353 in test [4]; 0.996 in test [5]; 0.435 in test [6]. The composite z-score in test [8] was 0.341; in [9], -0.342. The z-score in [7] is -0.232; in test [10] it was -0.676 (inactive).

For `C=CCNC(=O)[C@@H]1[C@H]2C(=O)O[C@H](c3ccccc3)[C@H](c3ccccc3)N2[C@H](c2ccc(O)cc2)[C@@]12C(=O)Nc1ccc(C#CC3(O)CCCCCC3)cc12`, the composite z-score in test [1] is 0.906; in [2] it was 0.596; in test [3], 1.31; in test [4], -1.37; in [5], 0.726; in test [6] it was 0.749. Also, the composite z-score in test [8] is 0.304; in [9], -0.321. The z-score in test [7] is -0.9; in test [10] it was 0.27 (inactive).

With `COCCCN1C(=O)[C@@]2(Cc3ccccc31)c1ccccc1C(=O)N(Cc1ccccc1OC)[C@H]2c1ccc(CO)cc1`, the composite z-score in test [1] is -1.44; in [2], -0.717; in test [3], -0.725; in test [4] it was 0.0715; in test [5] it was -1.07; in [6], -0.665. Moreover, the composite z-score in [8] is -0.566; in test [9] it was -0.0303. In addition, the z-score was 0.0581 in test [7] and -0.522 (inactive) in test [10].

Consider `CCOC(=O)C[C@H]1[C@H](OC(=O)c2ccc(C(=O)c3ccccc3)cc2)[C@@H](NC(=O)c2ccc3ccccc3c2)c2cc(OCCCO)ccc2N1C(=O)c1ccc2ccccc2n1`, for which the composite z-score was determined as 0.565 in test [1]; 0.578 in test [2]; 0.44 in test [3]; 0.892 in [4]; 0.331 in test [5]; 0.851 in [6]. For the same compound, the composite z-score in test [8] was determined as 0.704; in test [9], 0.0601. For the same compound, the z-score was 2.1 in test [7] and -0.818 (inactive) in test [10].

Take `C=C(COC)/C(=C/C[C@@H](OC(C)=O)c1ccccc1OCCO)c1cc(C(=O)OC)ccc1OC`: the composite z-score in test [1] is 2.21; in test [2], 0.461; in test [3] it was -0.102; in [4] it was -0.325; in test [5] it was 0.569; in test [6], 0.36. The figures for the composite z-score in [8] and in [9] were 0.624 and 0.344, respectively. The values for the z-score in [7] and in test [10] were 1.75 and -1.47 (inactive), respectively.

`Cc1ccc(S(=O)(=O)N2[C@@H](c3ccccc3)C(C(=O)O)=CC[C@H]2c2ccc(C#N)cc2)cc1`: the composite z-score in test [1] was 1.58; in test [2], 1.31; in test [3], 0.447; in test [4], 0.992; in test [5] it was 0.0793; in [6], -0.413. Further, the composite z-score in [8] was -0.388; in test [9], 1.05. The z-score in test [7] was -1.38; in test [10] it was 0.654 (inactive).

`CN(C)CCCC[C@@H]1NC(=O)[C@@H]2C[C@H](C(=O)NCCCCCCNC(=O)CS)[C@H](c3cccc(OCCO)c3)N2C1=O`: the composite z-score in [1] was 1.5; in test [2], 0.0742; in test [3], 0.819; in [4] it was -1.07; in test [5] it was 0.541; in test [6], 0.541. Moreover, the composite z-score was 0.273 in test [8] and 0.235 in [9]. In addition, the z-score in test [7] is 1.12; in [10], -0.402 (inactive).

With `COC(=O)[C@@]1(Cc2ccccc2)[C@H]2c3cc(C(=O)N4CCCC4)n(Cc4ccc(C(F)(F)F)nc4)c3C[C@H]2CN1C(=O)c1ccccc1`, the composite z-score in [1] is 0.472; in test [2], 1.28; in test [3], 1.23; in test [4], 1.06; in [5], 0.778; in test [6] it was -0.38. The composite z-score worked out at 0.333 in test [8] and 1.05 in test [9]. The z-score was 1.32 in test [7] and 2.36 (inactive) in test [10].

Turning to `CN(C)CCCNC(=O)[C@@H]1c2ccccc2C(=O)N(C2Cc3ccccc3C2)[C@H]1c1ccc(CO)cc1`, the composite z-score is 0.0265 in test [1]; 1.11 in test [2]; 0.726 in [3]; 0.784 in test [4]; 0.27 in test [5]; -0.139 in test [6]. For the same compound, the composite z-score is -0.199 in [8] and 0.164 in test [9]. Also, the z-score in test [7] is 2.07; in test [10], -0.825 (inactive).

Regarding `CC(C)C[C@@H]1NC(=O)[C@@H]2C[C@H](C(=O)O)[C@H](c3ccc(O)cc3)N2C1=O`, the composite z-score in test [1] is 2.41; in [2], 1.13; in [3], 0.6; in test [4] it was 0.878; in test [5], 1.37; in test [6], 1.49. Further, the composite z-score in test [8] stood at 1.04; in test [9] it was 0.938. Further, the figures for the z-score in test [7] and in test [10] were 0.892 and -2.98 (inactive), respectively.

As to `C=CC[C@]1(C(=O)N(C)C)COC(c2ccc(OCCCO)cc2)=N1`, the composite z-score in [1] was 3.41; in [2], 1.09; in test [3], 0.268; in [4], -0.744; in test [5], 0.517; in test [6], 0.982. For the same compound, the values for the composite z-score in test [8] and in test [9] were -0.26 and 0.615, respectively. Also, the z-score in test [7] was -0.392; in test [10] it was -2.7 (inactive).

Consider `O=C1OCCC=C[C@H]2OC34C=CCN(CCN5CCOCC5)C(=O)[C@H]3N(CCCO)C(=O)[C@@H]4C12` (stereo not given in full), for which the composite z-score in [1] is 0.0466; in [2], -1.11; in test [3] it was -0.251; in test [4], -0.0881; in test [5], -0.0312; in test [6], -1.26. The composite z-score in test [8] is -0.0933; in [9] it was -0.458. Also, the z-score in test [7] is -0.962; in test [10], -0.552 (inactive).
